# Reference: PubChem BioAssay (EPA / NIEHS)
# Calls of active or inactive are those of the source. How the source made its calls: active means hit-call score of the fitted dose curve at least 0.9, where 1 is the maximum; inactive means score below 0.9.
# Read-out: Monokine induced gamma interferon (MIG), CXCL9 (gene 4283)
# Assay: BSK_3C_MIG: BioMAP Diversity Plus: 3C Assay for Monokine induced gamma interferon (MIG) Biomarker Activity (AID 2283021);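 on AC50: MIG protein level measured by immunoassay in the treated endothelial cultures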
# Conditions: primary human endothelial cells (HUVEC); actives raise or lower the signal
# Protocol: BSK_3C is a cell-based, multiplexed-readout assay that uses umbilical vein endothelium, a human vascular primary cell, with measurements taken at 24 hours after chemical dosing in a 96-well plate.BSK_3C_MIG is an assay component measured in the BSK_3C assay. It measures MIG antibody related to regulation of gene expression using ELISA technology.Data from the assay component BSK_3C_MIG was analyzed into 1 assay endpoint. This assay endpoint, BSK_3C_MIG, was analyzed with bidirectional fitting relative to DMSO as the negative control and baseline of activity. Using a type of binding reporter, gain or loss-of-signal activity can be used to understand changes in the signaling as they relate to the gene CXCL9. Furthermore, this assay endpoint can be referred to as a primary readout, because this assay has produced multiple assay endpoints where this one serves a signaling function. To generalize the intended target to other relatable targets, this assay endpoint is annotated to the cytokine intended target family, where the subfamily is chemotactic factor.
# The levels of cell surface (or secreted, indicated by the prefix "s") biomarker endpoints were measured by ELISA. Overt cytotoxicity to cells in confluent adherent cultures (all systems other than the BT system) was assessed by measuring total protein levels using sulforhodamine B (SRB) staining in parallel cultures at the time of biomarker measurements, indicated as SRB endpoints. For proliferation assays for adherent cell types, individual cell types are cultured at sub-confluence and relative cell numbers quantified by SRB staining at time points optimized for each system (48 h: 3C and CASM3C systems; 72 h: BT and HDF3CGF systems; 96 h: SAg system). SRB was performed by staining cells with 0.1% SRB after fixation with 10% TCA and reading wells at 560 nm.Viability and proliferation of PBMC (T cells) was quantified by Alamar Blue reduction for the SAg and BT systems. For PBMC viability (referred to as PBMC Cytotoxicity within the assay endpoint names), cells were plated (75,000/well in a 96-well plate) and then chemical samples added for 1 h before addition of activators, SEB and TSST-1 (20 ng/mL final concentration each). Cells were incubated for 90 h. Then, Alamar Blue (20 uL/well) (Invitrogen, Cat DAL1100) was added for 6 h, and the plates were read with a fluorescence microplate reader at 546/580 nm (excitation/emission). For PBMC proliferation, cells were plated and activated as above but incubated for only 16 h prior to addition of Alamar Blue. Plates were read after 6 h.
SMILES,outcome,AC50
CCOP(=S)(OCC)SCS(=O)(=O)CC,inactive,–
Nc1ccc2ccccc2c1,inactive,–
Nc1cc2c3c(c1)C(c1ccccc1)=N[C@@H](NC(=O)c1cccnc1)C(=O)N3CC2,inactive,–
CC(C)(C)c1ccccc1OP(=O)(Oc1ccccc1)Oc1ccccc1,inactive,–
CSC(C)(C)C=NO,inactive,–
OCC(F)(F)OC(F)(F)C(F)(F)OC(F)(F)CO,inactive,–
N#Cc1c(-c2ccc(Cl)cc2)[nH]c(C(F)(F)F)c1Br,inactive,–
C=CC(=O)OCC(CC)(COC(=O)C=C)COC(=O)C=C,–,3.68 µM (active)
O=c1ssc(Cl)c1Cl,–,14.8 µM (active)
CCOP(=S)(NC(C)C)Oc1ccccc1C(=O)OC(C)C (stereo not given),inactive,–
O=C(O)C(F)(F)OC(F)(F)C(F)(F)OC(F)(F)C(=O)O,inactive,–
CCCCC(CC)COC(=O)c1c(Br)c(Br)c(Br)c(Br)c1C(=O)OCC(CC)CCCC (stereo not given),inactive,–
O=S1(=O)OCC2C(CO1)C1(Cl)C(Cl)=C(Cl)C2(Cl)C1(Cl)Cl (stereo not given),inactive,–
COC(=O)C(F)(F)C(F)(F)OC(F)(C(F)(F)F)C(F)(F)OC(F)=C(F)F (stereo not given),inactive,–
CCN(CC)c1ccccc1,inactive,–
ClC(Cl)c1ccccc1,inactive,–
ClC(Cl)=C(c1ccc(Cl)cc1)c1ccccc1Cl,–,29.2 µM (active)
COP(=O)(CCC(=O)NCO)OC,inactive,–
Cc1c([N+](=O)[O-])cc2c(c1[N+](=O)[O-])C(C)(C)CC2(C)C,inactive,–
ClC1=C(Cl)C2(Cl)C3C(Cl)C(Cl)CC3C1(Cl)C2(Cl)Cl (stereo not given),–,35.6 µM (active)

SMILES,outcome,AC50
CCCCOCCOP(=O)(OCCOCCCC)OCCOCCCC,inactive,–
Cc1ccc(N)cc1N,inactive,–
CCOP(=S)(OCC)SCSc1ccc(Cl)cc1,inactive,–
CCCCCCCc1ccc(O)cc1,–,38.4 µM (active)
NC(=O)C(F)(F)C(F)(F)F,inactive,–
CC(C)(C)c1ccc(O)cc1,inactive,–
O=P1(N(CCCl)CCCl)NCCCO1 (stereo not given),inactive,–
Nc1ccc(Cl)cc1,inactive,–
CCCCN(CCCC)N=O,inactive,–
CCCCc1ccccc1,inactive,–
CCC1(c2ccccc2)C(=O)N=C(O)NC1=O (stereo not given),inactive,–
CC(O)C(F)(F)C(F)(F)F (stereo not given),inactive,–
OCC1CO1 (stereo not given),inactive,–
ClC(Cl)(Cl)c1ccccc1,inactive,–
Cc1ccc2c(c1N)C(=O)c1ccccc1C2=O,inactive,–
FC(F)(F)C(F)(C(F)(F)F)C(F)(F)C(F)(F)CC1CO1 (stereo not given),inactive,–
O=P(OCC(Br)CBr)(OCC(Br)CBr)OCC(Br)CBr (stereo not given),inactive,–
COP(=O)(O)OC,inactive,–
O=C(O)C(F)(F)C(F)(F)C(=O)O,inactive,–
c1ccc2c(c1)Nc1ccccc1S2,inactive,–
